Measured values as given in PubChem BioAssay (EPA / NIEHS).
Results filed as inconclusive are left out. Calls of active or inactive are those of the source. The calls were made as follows: active = hit-call score of the fitted dose curve at least 0.9, where 1 is the maximum; inconclusive = response in the unintended direction; inactive = score below 0.9.

read-out: Cytochrome P450 2B6 (Homo sapiens) (UniProt P20813); test: CLD_CYP2B6_24hr: CellzDirect (CLD) Gene Expression Assay for xenobiotic metabolism (CYP2B6) at 24 hours (AID 2283686)
Description: CLD_24hr is a cell-based, multiplexed-readout assay that uses hepatocyte, a human liver primary cell, with measurements taken at 24 hours after chemical dosing in a 96-well plate.CLD_CYP2B6_24hr is one of 16 assay component(s) measured or calculated from the CLD_24hr assay. It is designed to make measurements of mRNA induction, a form of inducible reporter, as detected with chemiluminescence signals by Quantitative Nuclease Protection Assay (qNPA) technology.Data from the assay component CLD_CYP2B6_24hr was analyzed at the endpoint, CLD_CYP2B6_24hr, in the positive analysis fitting direction relative to DMSO as the negative control and baseline of activity. Using a type of inducible reporter, gain-of-signal activity can be used to understand changes in the reporter gene as they relate to the gene CYP2B6. Furthermore, this assay endpoint can be referred to as a primary readout. To generalize the intended target to other relatable targets, this assay endpoint is annotated to the cyp intended target family, where subfamily is xenobiotic metabolism.
Human hepatocyte cultures were treated daily for two consecutive days with fresh dosing solutions containing appropriate concentrations of the 320 ToxCast chemicals (chemical identities were blinded to CellzDirect and other ToxCast collaborators), vehicle control (0.2% DMSO), and positive control inducers as summarized in Table 1. Due to the large number of treatment groups and chemicals examined, the ToxCast chemicals were divided into two groups (spanning two independent cultures of hepatocytes from separate donor preparations (Hu778: ToxCast plates 1 and 2; Hu776: ToxCast plates 3 and 4). Each preparation of human hepatocyte cultures was treated with respective vehicle control, medium only control, set of six positive controls/reference chemicals for the five hepatic receptor pathways, and a subset of eight of the ToxCast chemicals (indoxacarb, pyrithiobac-sodium, norflurazon, cyhalofop-butyl, methomyl, thiram, acetochlor, and propiconazole). These replicate data, coupled with internal replicates designed within the blinded ToxCast chemical library, provided additional data to evaluate interindividual differences between hepatocyte preparations and their potential impact on chemical profiles.Cell morphology and integrity were evaluated using phase-contrast microscopy as an indicator of hepatocyte cell health (Tyson & Green, 1987). Cultures for each treatment group (i.e., media, vehicle [0.2% DMSO], positive control inducers [multiple concentrations], and the ToxCast chemicals [multiple concentrations]) were observed and cell morphology was assessed relative to vehicle control cultures at each harvest time point (0, 6, 24, or 48 h). […] Images were evaluated at the conclusion of the study to assess changes in cell integrity and account for the effects of chemical exposure on uncharacteristic changes in concentration-dependent gene expression profiles. The results from these determinations of apparent cytotoxicity were annotated (yes/no) alongside the corresponding qNPA data for reference.At the conclusion of each treatment period, hepatocyte cultures (96-well) were washed with 1 volume of HBSS, lysed by addition of 25 ul ArrayPlate lysis buffer (HTG, Tucson, AZ), and 70 ul/well of Denaturation Oil, denatured by incubation at 95C for 10 min, and frozen at approximately -70C until analysis by nuclease protection assay (qNPA) (Roberts et al., 2007). For qNPA analysis, cell lysates were thawed at 50C for approximately 30 min, qNPA probes were added, and samples were incubated at 95C for 10 min to begin the detection process by denaturing the target RNA, dissociating the duplexes and secondary structure hybridization. At the conclusion of the hybridization period, S1 nuclease reagent was added to each sample to digest all nonprotected nucleotides at 50C for 60-90 min. […]

Q: For `CCCN(CCOc1c(Cl)cc(Cl)cc1Cl)C(=O)n1ccnc1`, which AC50 is on record?
A: 1890 nM (active)

Q: Which outcome does the source give for `COP(=O)(OC)OC=C(Cl)Cl` here?
A: inactive

Q: For `CCS(=O)(=O)c1cccnc1S(=O)(=O)NC(=O)Nc1nc(OC)cc(OC)n1`, which outcome is on record?
A: inactive

Q: `CCN(CC)C(=O)SCc1ccc(Cl)cc1` was tested. Which AC50 did it give?
A: 3930 nM (active)

Q: How did the AC50 turn out when `C[C@H]1[C@H](c2ccc(Cl)cc2)SC(=O)N1C(=O)NC1CCCCC1` was run?
A: 2580 nM (active)

Q: `CC(C)(C)C(O)/C(=C\c1ccc(Cl)cc1Cl)n1cncn1` (stereo not given) was tested. Which AC50 did it give?
A: 621 nM (active)

Q: How did the AC50 turn out when `ClC1C(Cl)C(Cl)C(Cl)C(Cl)C1Cl` (stereo not given) was run?
A: 1390 nM (active)

Q: How did the AC50 turn out when `Clc1ccccc1-c1nnc(-c2ccccc2Cl)nn1` was run?
A: 9.29 nM (active)

Q: With `CCOCN(C(=O)CCl)c1c(C)cccc1CC` as the compound, how does the AC50 read?
A: 2050 nM (active)

Q: `OCCOc1ccccc1` was tested. Which outcome did it give?
A: inactive

Q: For `O=C(O)C(F)(F)C(F)(F)C(F)(F)C(F)(F)C(F)(F)C(F)(F)C(F)(F)F`, which outcome is on record?
A: inactive

Q: Which AC50 does the source give for `CNC(=O)/C=C(\C)OP(=O)(OC)OC` here?
A: 0.497 nM (active)

Q: With `O=C(NC(=O)c1c(F)cccc1F)Nc1ccc(OC(F)(F)C(F)OC(F)(F)F)c(Cl)c1` (stereo not given) as the compound, how does the outcome read?
A: inactive

Q: `COc1cc(OC)nc(NC(=O)NS(=O)(=O)c2cc(NC=O)ccc2C(=O)N(C)C)n1` was tested. Which outcome did it give?
A: inactive

Q: How did the AC50 turn out when `CCOC1Oc2ccc(OS(C)(=O)=O)cc2C1(C)C` (stereo not given) was run?
A: 3120 nM (active)

Q: How did the outcome turn out when `Oc1ccc(Cl)cc1Cc1ccccc1` was run?
A: inactive

Q: How did the outcome turn out when `CCC(C)(C)C(=O)OC1=C(c2ccc(Cl)cc2Cl)C(=O)OC12CCCCC2` was run?
A: inactive

Q: How did the outcome turn out when `COC(=O)c1ccccc1CS(=O)(=O)NC(=O)Nc1nc(OC)cc(OC)n1` was run?
A: inactive

Q: `O=[N+]([O-])c1c(Cl)c(Cl)c(Cl)c(Cl)c1Cl` was tested. Which AC50 did it give?
A: 4020 nM (active)

Q: With `O=S1OCC2C(CO1)C1(Cl)C(Cl)=C(Cl)C2(Cl)C1(Cl)Cl` (stereo not given) as the compound, how does the AC50 read?
A: 2560 nM (active)

Q: For `COC(=O)c1ccccc1S(=O)(=O)NC(=O)Nc1nc(C)nc(OC)n1`, which outcome is on record?
A: inactive

Q: For `CCC(C)(NC(=O)c1cc(Cl)c(C)c(Cl)c1)C(=O)CCl` (stereo not given), which AC50 is on record?
A: 3970 nM (active)

Q: For `O=C(O)COc1ccc(Cl)cc1Cl`, which outcome is on record?
A: inactive

Q: For `COP(=S)(OC)Oc1ccc([N+](=O)[O-])cc1`, which AC50 is on record?
A: 5280 nM (active)

Q: Which AC50 does the source give for `CC(C)OC(=O)Nc1cccc(Cl)c1` here?
A: 7720 nM (active)

Q: With `Cc1[nH]c(=O)n(C(C)(C)C)c(=O)c1Cl` as the compound, how does the outcome read?
A: inactive

Q: How did the AC50 turn out when `CCC(C)Nc1c([N+](=O)[O-])cc(C(C)(C)C)cc1[N+](=O)[O-]` (stereo not given) was run?
A: 3630 nM (active)

Q: `CCc1ccc(C(=O)NN(C(=O)c2cc(C)cc(C)c2)C(C)(C)C)cc1` was tested. Which AC50 did it give?
A: 2190 nM (active)

Q: For `O=C(O)CCCOc1ccc(Cl)cc1Cl`, which outcome is on record?
A: inactive

Q: With `C#CCN1C(=O)COc2cc(F)c(N3C(=O)C4=C(CCCC4)C3=O)cc21` as the compound, how does the AC50 read?
A: 20000 nM (active)

Q: With `CNC(=O)Oc1ccccc1OC(C)C` as the compound, how does the AC50 read?
A: 1600 nM (active)

Q: How did the outcome turn out when `Cc1cc(C)nc(NC(=O)NS(=O)(=O)c2ccccc2C(=O)OC2COC2)n1` was run?
A: inactive

Q: `O=S(=O)(O)C(F)(F)C(F)(F)C(F)(F)C(F)(F)C(F)(F)C(F)(F)C(F)(F)C(F)(F)F` was tested. Which outcome did it give?
A: inactive

Q: Which outcome does the source give for `CC1(C)C(C=C(Cl)Cl)C1C(=O)OC(C#N)c1ccc(F)c(Oc2ccccc2)c1` (stereo not given) here?
A: inactive

Q: For `Oc1cc(Cl)ccc1Oc1ccc(Cl)cc1Cl`, which outcome is on record?
A: inactive

Q: `COc1nn(CSP(=S)(OC)OC)c(=O)s1` was tested. Which AC50 did it give?
A: 1970 nM (active)

Q: How did the AC50 turn out when `CC(C)N(C(=O)COc1nnc(C(F)(F)F)s1)c1ccc(F)cc1` was run?
A: 7160 nM (active)

Q: Which outcome does the source give for `COC(=O)c1ccccc1S(=O)(=O)NC(=O)N(C)c1nc(C)nc(OC)n1` here?
A: inactive

Q: `COP(=S)(OC)Oc1ccc(SC)c(C)c1` was tested. Which AC50 did it give?
A: 20000 nM (active)

Q: `CC[C@H](C)[C@H]1O[C@]2(C=C[C@@H]1C)C[C@@H]1C[C@@H](C/C=C(\C)[C@@H](O[C@H]3C[C@H](OC)[C@@H](O[C@H]4C[C@H](OC)[C@@H](O)[C@H](C)O4)[C@H](C)O3)[C@@H](C)/C=C/C=C3\CO[C@@H]4[C@H](O)C(C)=C[C@@H](C(=O)O1)[C@]34O)O2` (tested in a mixture with another compound) was tested. Which AC50 did it give?
A: 3970 nM (active)
